The full list was thinned out, with hits kept by preference.
Pf Dd2 inh: Plasmodium falciparum Dd2 growth inhibition | P. falciparum Dd2 growth, SYBR Green, 72 h | Potency, µM (titrated, usually from 28.9 µM), for the others: at the top dose activity, negative = inhibition, most hits filed as inhibitors | actives 4.3% (n = 120,000) | AID 1347417; active = well fitted inhibition curve with a large enough effect;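 note: plate controls were DMSO vehicle for no effect and reference drug for full effect; nearly all actives have a fitted effect of over 65% in size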
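Readout: SYBR Green fluorescence, 485 nm excitation, 535 nm emission, after ~16 h lysis at 37C. Before that, Dd2-infected red cells (2.5% hematocrit) grew 72 h with compound, 29 uM top final concentration.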
* = called active by the depositor; i = inactive; ! = not confirmed by another sample; [ ] = another dose, or the depositor's remark. Potency is the fitted concentration of half-maximal effect.

SMILES | Pf Dd2 inh
Cc1ccc(-c2cc3c(ccn3Cc3cccnc3)c(C3=CCOCC3)n2)cn1 | -8.0%[44.1 µM]
O=C(c1ccc(Cl)cc1Cl)N1CCN(c2cc(-c3cccs3)[nH]n2)CC1 | -4.4%
CC(C)COc1cc(=O)n2c(c1C(=O)N1CCN(c3ccccn3)CC1)CCCCC2 | -6.5%
O=C(NC1CCCN(c2cc(-c3ccc(F)cc3)[nH]n2)C1)c1ccc2nc[nH]c2c1 (centres undefined) | -16.9%
O=C(C1CCCCC1)N(Cc1cccnc1)c1nc2ccc(Cl)cc2s1 | 3.16µM*
CCCN(CCC)CC(O)Cn1cc(/C=C/C(=O)c2ccc(OC)cc2)c2ccccc21 (centres undefined) | 3.16µM*
Cc1ccc(CNC(=O)Cn2c(-c3ccc(F)cc3)nc(C)c(CCO)c2=O)cc1 | -10.8%
CCOc1ccc(NC(=O)N2CCc3c(c4ccccc4n3C)C2)cc1 | i
O=C(C1CN(c2cccc(Cl)c2)C(=O)N1)N1CCCC1 (centres undefined) | 12.1%[44.1 µM]
CCCS(=O)(=O)NCc1cccnc1Oc1cccc(C(F)(F)F)c1 | -22.5%
Cc1cc(-c2nc3ccncc3[nH]2)c(C)[nH]1 | 20µM*!
O=C1NCCN(Cc2cccc(Oc3ccccc3)c2)C1CC(=O)N1CCCOCC1 (centres undefined) | -6.8%
COc1cccc(CNC(=O)[C@@H]2C[C@@H](O)CN2C2CCN(C(=O)c3ccco3)CC2)c1 | i
COc1ccc(N2CCN(c3ncnc4c3cnn4-c3ccc(C)c(Cl)c3)CC2)cc1 | 40.4%
Cc1cccc(C(=O)N2CCCCCNC(=O)CC2c2ccccc2)c1 (centres undefined) | -6.3%
Cc1nc(N2CCC(NC(=O)Cc3cccc(F)c3)CC2)cc(C(F)(F)F)n1 | -0.6%
Cc1ccc(CNC(=O)c2ccc3c(c2)c(C)c(C)n3Cc2ccc(Cl)cc2)o1 | 10µM*
COc1cc2nc(Cl)nc(N3CC4CCC(C3)N4CC(F)(F)F)c2cc1OC | 5.01µM*
CCN(C(=O)C(NS(=O)(=O)c1cccc2nsnc12)c1ccccc1)c1ccccc1 (centres undefined) | -0.7%
CC(C)(C)C1CCc2nc(NC(=O)COc3ccccc3[N+](=O)[O-])sc2C1 (centres undefined) | i
O=C(c1ccccc1F)N1CCC2(CC1)COc1ccccc1NC2=O | 4.6%
CC(C)NC(=O)N1CCC2(CC1)CN(C(=O)CCCN)Cc1ccccc1O2 | -6.0%
O=C(NC1CCCCCCC1)C1CCCN(c2cnn(Cc3ccccc3)c(=O)c2)C1 (centres undefined) | -40.3%
C=CCN1C[C@@]2(C(=O)O)CN(c3nccc4ccccc34)C[C@H]2C1=O | -10.3%
O=C(Cc1c[nH]c2ccccc12)N1CCC(CCOc2ccccc2F)C1 (centres undefined) | i
SMILES | Pf Dd2 inh
O=C(CCc1nc2ccccc2s1)N1CCN(C(=O)N2CC3CC(C2)[C@H]2CCCC(=O)N2C3)CC1 (some centres undefined) | -8.7%
CC(C)NC(=O)O[C@@H]1CC[C@]2(C)C(CC[C@@H](O)[C@H]2CC(=O)NCc2ccco2)[C@]1(C)CO (some centres undefined) | -11.2%
COc1ccc(CCNC(=O)c2ccc3c(c2)N(Cc2cccc(C)c2)C(=O)c2ccccc2S3(=O)=O)cc1OC | i
COc1cccc(CNC(=O)Cn2ccn3nc(-c4ccccc4)c(CO)c3c2=O)c1 | 2.8%
CCOc1ccc(C2C(C(=O)Nc3ccccc3OC)=C(C)Nc3c(C(=O)Nc4cccc(C)c4)cnn32)cc1 (centres undefined) | 3.98µM*
COC(=O)c1c(NC(=O)CCCOc2ccccc2C)sc2c1CCC(C)C2 (centres undefined) | 22.6%
Cn1ccc2c(C(=O)NCCc3cnc[nH]3)nc(-c3cccc(CO)c3)cc21 | i
COc1ccc(NC(=O)c2c(C)oc3ccc(O)c(CN4CCN(Cc5ccccc5)CC4)c23)cc1 | 1.26µM*
Cc1cc(C(F)(F)F)nn1CC(=O)N1CCCCCCNC(=O)CC1 | -16.6%
O=C(c1cc2ccc3cccnc3c2[nH]1)N1CCCCC1 | 6.8%
COc1ccc(C2=CC(c3ccccc3Cl)n3nc(-c4ccc(C)cc4)nc3N2)cc1 (centres undefined) | 11.2µM*
CS(=O)(=O)N1CCC(C2CCN(C(=O)c3ccc(Cl)s3)C2)CC1 (centres undefined) | i
COc1ccc(-c2cc(N3CCN(C(=O)c4ccccc4C)CC3)n[nH]2)cc1 | -2.7%
O=C(NC1CCCCC1)[C@@H]1C[C@@H](O)CN1C1CCN(C(=O)c2ccsc2)CC1 | -14.0%
Cc1c(Cl)cccc1NC(=O)NCC1CCOCC1 | 9.1%
CCCC1=Nc2cc(C(=O)N3CCC(C)CC3)ccc2Sc2ccc(C)cc21 | -22.8%
CCC(=O)C1=C(c2ccc(F)cc2)N(C(=O)CC)n2c(nnc2C2CCCCC2)S1 | 3.16µM*
CCC(=O)N1CCc2c(C(=O)Nc3ccc(OC)cc3OC)cccc21 | -21.1%
COc1ccc(C2C=C(c3ccccc3)Nc3nc(NC(=O)/C=C/c4ccc(F)cc4)nn32)cc1 (centres undefined) | 12.6µM*
Cc1cnc(-c2ccncc2)n1C1CCCN(C(=O)C2(c3ccccc3)CC2)C1 (centres undefined) | i
CN1CC(=O)N(c2ccccc2F)Cc2c(NCCCO)ncnc21 | 18.7%[44.1 µM]
CCc1ccc(-c2cn3c(n2)sc2cc(C(=O)NC4CCCCCC4)ccc23)cc1 | 8.0%
COc1ccc2c(c1)CCc1sc(NC(=O)c3cccc(Br)c3)nc1-2 | -16.3%
COc1ccc(C(=O)N2CCN(C(=O)c3nnn4c3COC(c3ccccc3)C4)CC2)c(C)c1 (centres undefined) | -2.3%
O=c1[nH]cccc1-c1nccc(C2(c3ccccc3Cl)CCNCC2)n1 | -20.5%
SMILES | Pf Dd2 inh
CCOc1ccc(C(=O)Nc2ccc3nc(SCC(=O)N4CCOCC4)sc3c2)cc1 | 8.91µM*
CCC1=Nc2cc(C(=O)NC3CCC(C)CC3)ccc2Sc2ccc(C)cc21 (centres undefined) | 10µM*
COc1cccc(CN2CCCC(COc3ccccc3C(=O)NC3CC3)C2)n1 (centres undefined) | -8.8%
COc1cc(C2c3c(-c4ccccc4O)n[nH]c3C(=O)N2Cc2ccncc2)ccc1O (centres undefined) | -4.7%
COc1ccc2[nH]c3c(c2c1)CCN(C)C31CCN(C(=O)c2cnccc2C)CC1 | i
CC(=O)Nc1cccc(C(=O)Nc2cccc(-c3nnc4n3CCCC4)c2)c1 | -5.3%
CC(C)(C)c1cc(C[C@@H]2CC[C@H](O)[C@@H](CN(CC3CC3)CC3CC3)O2)no1 | 4.47µM*
O=C1CCN(Cc2ccncc2)CCCC(C(=O)NCc2ccc(F)cc2)CCN1 (centres undefined) | -9.4%
CN1C(=O)C(c2ccccc2)CC12CCN(C(=O)C1(C(N)=O)CC1)CC2 (centres undefined) | -6.3%
CCN1C(=O)C2CC3(CCN(C(=O)c4ccn[nH]4)CC3)CN2C1=O (centres undefined) | 18.0%
CC(C)(C)OC(=O)N1CCC(c2c(C(=O)N3CCN(C(=O)c4ccco4)CC3)cnn2-c2ccccc2)CC1 | -9.4%
COCCCNC(=O)c1cc(C)nc2onc(C3CCCNC3)c12 (centres undefined) | 12.1%
CC(=O)NC[C@H]1OC[C@@H](NCc2cccs2)[C@@H]1O | i
Cc1ccc(-c2nc(C)c(CCNC(=O)c3ccccc3Br)s2)cc1 | -10.8%
Cc1ccc([S+](=O)([O-])N2CCC(c3nn(C)c(=O)[nH]3)CC2)cc1 | -4.0%
Cc1nnc(N2CCC(C(=O)NC3CCCCC3)CC2)c2nn(-c3ccccc3)c(C)c12 | 42.2%
CC(=O)N1C[C@@H]2CCCN3CCC[C@@H]([C@H]23)[C@H]1CCCC(=O)N(C)Cc1ccc(N2CCOCC2)cc1 | -18.3%
COCCNC(=O)[C@@H]1Cc2cn(Cc3ccccn3)c3cccc(c23)[C@H](CC(C)C)N1 | i
O=C(O)C1=NOC2CN(Cc3ccc(Cl)cc3)CC12 (centres undefined) | 21.1%
O=C(c1ccc(Cl)cc1)N1CC(CO)C2(CCNCC2)C1 (centres undefined) | -5.1%
O=C(NCCN1CCCOC1=O)c1ccc2nc(C3CCCCC3)oc2c1 | 1.1%
